# PMC4336329 (PLoS ONE, 2015)
# The campaign covered roughly 310,000 compounds. About 14,000 (4.5%) showed an effect of 50% or more. Effects have a minus sign here. This is one part of a sample in which strong results are shown more often than they occur.
# Target: human ether-à-go-go-related gene (hERG) potassium channel (human, UniProt Q12809)
# Assay: primary screen, population patch clamp on CHO cells stably expressing hERG; higher = less effect of the substance
# 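Also: peak tail current of the secondary pulse compared with the same well before compound.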
# Sequence of human ether-à-go-go-related gene (hERG) potassium channel (Q12809 whole entry, looked up): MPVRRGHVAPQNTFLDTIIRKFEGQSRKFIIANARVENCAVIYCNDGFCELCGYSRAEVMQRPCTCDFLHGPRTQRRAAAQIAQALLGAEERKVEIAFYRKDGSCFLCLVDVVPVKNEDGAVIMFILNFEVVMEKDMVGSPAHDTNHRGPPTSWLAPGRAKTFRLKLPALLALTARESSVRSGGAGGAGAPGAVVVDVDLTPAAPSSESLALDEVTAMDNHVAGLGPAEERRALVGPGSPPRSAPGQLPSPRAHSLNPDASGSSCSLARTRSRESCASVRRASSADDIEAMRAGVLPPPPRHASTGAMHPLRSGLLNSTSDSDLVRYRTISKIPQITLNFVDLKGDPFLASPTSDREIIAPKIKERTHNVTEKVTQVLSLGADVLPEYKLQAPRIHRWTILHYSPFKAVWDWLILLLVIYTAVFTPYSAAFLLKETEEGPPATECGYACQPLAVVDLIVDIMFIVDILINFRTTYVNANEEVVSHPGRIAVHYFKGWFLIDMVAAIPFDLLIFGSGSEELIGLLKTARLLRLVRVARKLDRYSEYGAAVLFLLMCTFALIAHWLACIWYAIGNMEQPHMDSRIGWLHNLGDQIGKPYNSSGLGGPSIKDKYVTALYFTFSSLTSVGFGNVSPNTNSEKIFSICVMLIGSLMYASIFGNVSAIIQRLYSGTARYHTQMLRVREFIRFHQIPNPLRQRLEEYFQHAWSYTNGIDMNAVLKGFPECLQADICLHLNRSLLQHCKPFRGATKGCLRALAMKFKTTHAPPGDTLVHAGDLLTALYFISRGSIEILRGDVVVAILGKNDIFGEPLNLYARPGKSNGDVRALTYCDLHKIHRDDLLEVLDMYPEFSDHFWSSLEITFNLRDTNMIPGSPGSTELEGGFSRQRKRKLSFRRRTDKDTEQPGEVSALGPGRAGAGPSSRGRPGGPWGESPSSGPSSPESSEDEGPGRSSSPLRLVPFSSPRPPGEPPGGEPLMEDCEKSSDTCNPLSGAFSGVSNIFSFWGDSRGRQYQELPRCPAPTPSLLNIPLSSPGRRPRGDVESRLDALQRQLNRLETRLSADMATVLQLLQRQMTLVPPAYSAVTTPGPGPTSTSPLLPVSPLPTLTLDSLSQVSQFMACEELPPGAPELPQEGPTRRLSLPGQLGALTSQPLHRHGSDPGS
row,Compound,"hERG current change (%, negative = inhibition) at 10uM"
1,COc1cc(NC(=O)CN2C3CCC2CC(O)(c2cccnc2)C3)cc(OC)c1 (stereo not shown),-60.9%
2,CCc1sc2nc(SCC(=O)Nc3cc(C)on3)n(-c3cccc(OC)c3)c(=O)c2c1C,10.2%
3,Cc1ccc(NCc2nnc(SCC(=O)Nc3nnc(C)s3)n2C)cc1,-1.72%
4,O=C(CC(C(=O)O)P(=O)(c1ccccc1)c1ccccc1)c1ccccc1 (stereo not shown),24.3%
5,CCOC(=O)c1cc(C#N)c(N2CCCC2)nc1-c1ccccc1,-7.5%
6,Cc1occc1C(=O)NC1CCCN(Cc2ccc(CC(C)C)cc2)C1 (stereo not shown),-38%
7,O=C(COC(=O)CNC(=O)c1ccccc1F)Nc1ccc2[nH]c(=O)[nH]c2c1,10.2%
8,COC(=O)C(C)Oc1ccc2c3c(c(=O)oc2c1)CCCCC3 (stereo not shown),-59.2%
9,O=C(c1ccc(S(=O)(=O)N2CCOCC2)cc1)N1CCN(c2ccc(F)cc2)CC1,-5.3%
10,Cn1ncc(Cl)c1C(=O)NCc1ccc(Cl)cc1,-13.3%
11,COc1cc(CNCCN2CCOCC2)ccc1OCc1ccccc1Cl.Cl,-45.7%
12,Cc1cc2c(NC(=O)CCCC(=O)O)cccc2nn1,13.6%
13,Cc1cc(/C=C2\C(=O)NC(=O)N(Cc3ccccc3Cl)C2=O)c(C)n1-c1ccc(C(=O)O)cc1,46%
14,COc1cc(C(=O)NCCN2CCOCC2)cc(OC)c1OC,8.25%
15,c1ccc2c(CSc3nnc(-c4ccncc4)o3)cccc2c1,-12.8%
16,Cc1ccc(-c2cc(-c3ccc(C)cc3)[n+](-c3ccc(C(=O)[O-])cc3)c(-c3ccc(C)cc3)c2)cc1,-26.8%
17,Cc1cccc2c3c([nH]c12)CCN(C)C3,10%
18,Cc1ccccc1NC(=O)NCCCN1CCCC1,26.6%
19,Cc1c(C(=O)NCCN2CCOCC2)sc2nc(-c3ccc(F)cc3)cn12,-23.6%
20,Cc1c(-c2ccncc2)oc2ccc(Br)cc2c1=O,-41.2%
21,O=C(c1ccccc1)c1ccc(OCC(O)CNC2CCCc3ccccc32)cc1 (stereo not shown),-31.7%
22,CCOC(=O)N1CCN(C(=O)C2CCN(c3nnc(-n4cccc4)s3)CC2)CC1,-57.1%
